In ChEMBL document CHEMBL1961873, “Compounds: GSK PKIS; Assays: Nanosyn kinase panel” (2012):

Tests used:
[1] = target: T1, Ephrin type-B receptor 2 (Homo sapiens) (UniProt P29323); details: at 1 µM
T1 sequence (whole entry): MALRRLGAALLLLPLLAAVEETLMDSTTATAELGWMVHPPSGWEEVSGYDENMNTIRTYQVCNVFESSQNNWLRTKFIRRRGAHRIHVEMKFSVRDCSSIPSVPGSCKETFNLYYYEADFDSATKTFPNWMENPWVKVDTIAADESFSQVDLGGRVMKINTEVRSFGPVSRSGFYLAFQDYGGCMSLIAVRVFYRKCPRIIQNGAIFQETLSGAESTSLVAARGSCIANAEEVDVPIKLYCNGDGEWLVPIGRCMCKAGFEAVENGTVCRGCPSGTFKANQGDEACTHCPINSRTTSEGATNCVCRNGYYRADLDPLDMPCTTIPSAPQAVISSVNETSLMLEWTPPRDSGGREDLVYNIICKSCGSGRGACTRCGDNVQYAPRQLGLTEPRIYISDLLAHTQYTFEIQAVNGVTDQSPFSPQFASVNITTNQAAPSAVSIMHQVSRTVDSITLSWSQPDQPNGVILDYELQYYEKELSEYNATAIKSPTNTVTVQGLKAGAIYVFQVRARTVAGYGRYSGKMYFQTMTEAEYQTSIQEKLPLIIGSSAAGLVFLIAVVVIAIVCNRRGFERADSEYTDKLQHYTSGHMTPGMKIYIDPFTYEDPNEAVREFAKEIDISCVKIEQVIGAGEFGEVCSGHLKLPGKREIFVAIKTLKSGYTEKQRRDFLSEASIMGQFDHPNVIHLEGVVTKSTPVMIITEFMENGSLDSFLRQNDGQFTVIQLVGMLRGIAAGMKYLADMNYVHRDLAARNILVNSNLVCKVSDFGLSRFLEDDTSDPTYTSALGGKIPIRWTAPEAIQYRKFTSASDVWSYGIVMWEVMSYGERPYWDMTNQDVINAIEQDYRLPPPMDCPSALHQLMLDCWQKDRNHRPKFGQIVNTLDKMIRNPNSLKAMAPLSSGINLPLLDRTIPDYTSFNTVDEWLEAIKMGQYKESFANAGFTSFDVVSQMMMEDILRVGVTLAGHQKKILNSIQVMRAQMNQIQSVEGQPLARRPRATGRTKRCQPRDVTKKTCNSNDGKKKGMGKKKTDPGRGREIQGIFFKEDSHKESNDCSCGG

[2] = target: T2, Ephrin type-B receptor 3 (Homo sapiens) (UniProt P54753); details: at 0.1 µM
T2 sequence (whole entry): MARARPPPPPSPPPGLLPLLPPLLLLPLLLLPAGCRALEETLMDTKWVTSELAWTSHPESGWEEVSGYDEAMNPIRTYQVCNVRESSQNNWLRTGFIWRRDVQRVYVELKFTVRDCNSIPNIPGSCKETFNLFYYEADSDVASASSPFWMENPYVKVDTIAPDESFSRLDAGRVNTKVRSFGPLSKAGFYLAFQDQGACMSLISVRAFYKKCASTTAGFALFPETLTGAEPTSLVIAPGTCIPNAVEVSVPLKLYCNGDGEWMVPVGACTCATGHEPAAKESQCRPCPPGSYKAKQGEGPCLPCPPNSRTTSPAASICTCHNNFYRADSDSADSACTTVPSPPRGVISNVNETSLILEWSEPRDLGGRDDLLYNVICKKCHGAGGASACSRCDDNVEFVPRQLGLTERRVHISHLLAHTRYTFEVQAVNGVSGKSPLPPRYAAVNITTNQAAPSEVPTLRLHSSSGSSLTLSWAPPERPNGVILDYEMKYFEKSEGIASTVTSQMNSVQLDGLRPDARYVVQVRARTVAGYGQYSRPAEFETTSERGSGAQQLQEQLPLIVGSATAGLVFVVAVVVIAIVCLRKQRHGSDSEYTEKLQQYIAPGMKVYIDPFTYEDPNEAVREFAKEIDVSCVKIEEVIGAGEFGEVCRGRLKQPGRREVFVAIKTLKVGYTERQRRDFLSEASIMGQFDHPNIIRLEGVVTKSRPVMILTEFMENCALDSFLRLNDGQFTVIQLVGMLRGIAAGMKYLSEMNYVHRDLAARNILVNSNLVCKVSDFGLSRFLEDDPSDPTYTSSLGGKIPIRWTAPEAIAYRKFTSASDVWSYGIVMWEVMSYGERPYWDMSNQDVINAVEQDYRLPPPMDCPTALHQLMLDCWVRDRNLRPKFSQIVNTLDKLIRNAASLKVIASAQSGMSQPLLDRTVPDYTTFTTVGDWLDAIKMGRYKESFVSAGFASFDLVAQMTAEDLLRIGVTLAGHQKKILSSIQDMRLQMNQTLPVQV

[3] = target: T2, Ephrin type-B receptor 3 (Homo sapiens); details: at 1 µM
[4] = target: T3, Ephrin type-B receptor 4 (Homo sapiens) (UniProt P54760); details: at 0.1 µM
T3 sequence (whole entry): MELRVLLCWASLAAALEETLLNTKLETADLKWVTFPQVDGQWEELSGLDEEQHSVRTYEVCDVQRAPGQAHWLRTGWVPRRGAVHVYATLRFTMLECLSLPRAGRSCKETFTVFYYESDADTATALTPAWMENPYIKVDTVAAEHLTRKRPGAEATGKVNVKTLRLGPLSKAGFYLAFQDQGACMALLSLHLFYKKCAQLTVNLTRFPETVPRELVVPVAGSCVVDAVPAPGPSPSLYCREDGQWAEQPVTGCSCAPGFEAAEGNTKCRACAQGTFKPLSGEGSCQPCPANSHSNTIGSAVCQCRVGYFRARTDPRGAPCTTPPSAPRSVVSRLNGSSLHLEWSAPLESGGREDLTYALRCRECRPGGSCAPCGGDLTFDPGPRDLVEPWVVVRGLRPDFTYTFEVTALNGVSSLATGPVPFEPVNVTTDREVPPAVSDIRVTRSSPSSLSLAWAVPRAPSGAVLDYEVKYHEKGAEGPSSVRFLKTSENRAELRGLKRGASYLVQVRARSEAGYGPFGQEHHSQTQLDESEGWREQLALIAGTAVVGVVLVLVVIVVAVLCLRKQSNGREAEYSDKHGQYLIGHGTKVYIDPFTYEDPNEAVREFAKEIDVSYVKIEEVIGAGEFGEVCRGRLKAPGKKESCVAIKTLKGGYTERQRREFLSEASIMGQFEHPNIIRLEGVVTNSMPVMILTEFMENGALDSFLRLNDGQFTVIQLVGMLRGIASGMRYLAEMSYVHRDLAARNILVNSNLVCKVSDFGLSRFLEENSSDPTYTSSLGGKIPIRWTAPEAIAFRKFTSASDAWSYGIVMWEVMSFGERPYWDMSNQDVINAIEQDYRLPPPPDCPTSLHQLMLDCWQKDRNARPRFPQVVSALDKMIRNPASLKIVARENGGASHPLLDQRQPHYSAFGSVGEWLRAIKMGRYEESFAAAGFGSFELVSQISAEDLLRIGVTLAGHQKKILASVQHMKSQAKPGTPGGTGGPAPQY

[5] = target: T3, Ephrin type-B receptor 4 (Homo sapiens); details: at 1 µM
[6] = target: Receptor tyrosine-protein kinase erbB-2 (Homo sapiens) (UniProt P04626); details: at 0.1 µM
[7] = target: Receptor tyrosine-protein kinase erbB-2 (Homo sapiens) (UniProt P04626); details: at 1 µM
[8] = target: Receptor tyrosine-protein kinase erbB-4 (Homo sapiens) (UniProt Q15303); details: at 0.1 µM
[9] = target: Receptor tyrosine-protein kinase erbB-4 (Homo sapiens) (UniProt Q15303); details: at 1 µM
[10] = target: Tyrosine-protein kinase Fer (Homo sapiens) (UniProt P16591); details: at 0.1 µM
[11] = target: Tyrosine-protein kinase Fer (Homo sapiens) (UniProt P16591); details: at 1 µM
[12] = target: Tyrosine-protein kinase Fes/Fps (Homo sapiens) (UniProt P07332); details: at 0.1 µM
[13] = target: Tyrosine-protein kinase Fes/Fps (Homo sapiens) (UniProt P07332); details: at 1 µM
[14] = target: Fibroblast growth factor receptor 1 (Homo sapiens) (UniProt P11362); details: at 0.1 µM
[15] = target: Fibroblast growth factor receptor 1 (Homo sapiens) (UniProt P11362); details: at 1 µM
[16] = target: Fibroblast growth factor receptor 2 (Homo sapiens) (UniProt P21802); details: at 0.1 µM
[17] = target: Fibroblast growth factor receptor 2 (Homo sapiens) (UniProt P21802); details: at 1 µM
[18] = target: Fibroblast growth factor receptor 3 (Homo sapiens) (UniProt P22607); details: at 0.1 µM
[19] = target: Fibroblast growth factor receptor 3 (Homo sapiens) (UniProt P22607); details: at 1 µM
[20] = target: Fibroblast growth factor receptor 4 (Homo sapiens) (UniProt P22455); details: at 0.1 µM;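 further: values are mean percent inhibition of FGFR4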
Sequence of Fibroblast growth factor receptor 4 (Homo sapiens) (P22455 22-802 limits assumed): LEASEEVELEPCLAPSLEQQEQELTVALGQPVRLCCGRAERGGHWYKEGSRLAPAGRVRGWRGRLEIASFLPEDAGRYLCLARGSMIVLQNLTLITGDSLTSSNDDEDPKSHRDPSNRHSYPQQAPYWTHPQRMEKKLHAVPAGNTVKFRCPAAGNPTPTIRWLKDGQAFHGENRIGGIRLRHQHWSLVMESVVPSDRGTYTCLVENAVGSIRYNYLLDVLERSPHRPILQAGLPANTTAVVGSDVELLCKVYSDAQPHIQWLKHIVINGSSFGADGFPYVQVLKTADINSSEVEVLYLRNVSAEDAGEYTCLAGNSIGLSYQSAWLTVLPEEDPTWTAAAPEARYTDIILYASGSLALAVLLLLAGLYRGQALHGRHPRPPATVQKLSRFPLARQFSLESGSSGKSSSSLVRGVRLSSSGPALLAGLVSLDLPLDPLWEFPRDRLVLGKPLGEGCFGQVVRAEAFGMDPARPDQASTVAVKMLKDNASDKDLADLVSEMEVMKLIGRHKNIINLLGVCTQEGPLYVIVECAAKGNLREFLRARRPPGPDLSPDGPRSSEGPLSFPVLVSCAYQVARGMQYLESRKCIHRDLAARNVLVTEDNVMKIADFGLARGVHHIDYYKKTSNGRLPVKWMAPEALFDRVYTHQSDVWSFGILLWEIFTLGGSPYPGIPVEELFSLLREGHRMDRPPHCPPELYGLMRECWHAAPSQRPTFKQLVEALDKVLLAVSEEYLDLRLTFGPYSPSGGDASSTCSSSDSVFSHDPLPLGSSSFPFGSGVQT

Sequence of Tyrosine-protein kinase Fer (Homo sapiens) (P16591 whole entry, looked up): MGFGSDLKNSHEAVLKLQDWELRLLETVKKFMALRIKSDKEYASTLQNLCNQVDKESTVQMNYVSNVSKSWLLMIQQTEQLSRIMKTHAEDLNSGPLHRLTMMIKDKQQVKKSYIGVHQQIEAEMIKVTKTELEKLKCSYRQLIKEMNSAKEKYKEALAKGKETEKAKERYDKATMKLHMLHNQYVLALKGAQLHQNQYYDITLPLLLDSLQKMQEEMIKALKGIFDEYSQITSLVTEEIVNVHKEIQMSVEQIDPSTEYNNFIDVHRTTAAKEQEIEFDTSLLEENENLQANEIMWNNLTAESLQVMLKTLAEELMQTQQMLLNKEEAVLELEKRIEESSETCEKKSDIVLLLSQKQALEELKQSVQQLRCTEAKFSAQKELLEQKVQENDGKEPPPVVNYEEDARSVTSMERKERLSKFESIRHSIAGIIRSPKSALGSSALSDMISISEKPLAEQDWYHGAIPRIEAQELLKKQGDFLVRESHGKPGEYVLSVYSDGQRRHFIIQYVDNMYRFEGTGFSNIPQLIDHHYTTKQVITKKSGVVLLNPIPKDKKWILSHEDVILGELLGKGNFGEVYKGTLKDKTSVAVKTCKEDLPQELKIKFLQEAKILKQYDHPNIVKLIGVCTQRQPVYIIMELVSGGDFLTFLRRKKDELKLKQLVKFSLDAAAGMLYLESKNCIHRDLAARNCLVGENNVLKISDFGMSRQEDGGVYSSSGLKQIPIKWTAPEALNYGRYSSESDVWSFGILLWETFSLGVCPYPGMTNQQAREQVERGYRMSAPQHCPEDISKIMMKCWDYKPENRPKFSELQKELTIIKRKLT
Sequence of Fibroblast growth factor receptor 2 (Homo sapiens) (P21802 22-821 limits assumed): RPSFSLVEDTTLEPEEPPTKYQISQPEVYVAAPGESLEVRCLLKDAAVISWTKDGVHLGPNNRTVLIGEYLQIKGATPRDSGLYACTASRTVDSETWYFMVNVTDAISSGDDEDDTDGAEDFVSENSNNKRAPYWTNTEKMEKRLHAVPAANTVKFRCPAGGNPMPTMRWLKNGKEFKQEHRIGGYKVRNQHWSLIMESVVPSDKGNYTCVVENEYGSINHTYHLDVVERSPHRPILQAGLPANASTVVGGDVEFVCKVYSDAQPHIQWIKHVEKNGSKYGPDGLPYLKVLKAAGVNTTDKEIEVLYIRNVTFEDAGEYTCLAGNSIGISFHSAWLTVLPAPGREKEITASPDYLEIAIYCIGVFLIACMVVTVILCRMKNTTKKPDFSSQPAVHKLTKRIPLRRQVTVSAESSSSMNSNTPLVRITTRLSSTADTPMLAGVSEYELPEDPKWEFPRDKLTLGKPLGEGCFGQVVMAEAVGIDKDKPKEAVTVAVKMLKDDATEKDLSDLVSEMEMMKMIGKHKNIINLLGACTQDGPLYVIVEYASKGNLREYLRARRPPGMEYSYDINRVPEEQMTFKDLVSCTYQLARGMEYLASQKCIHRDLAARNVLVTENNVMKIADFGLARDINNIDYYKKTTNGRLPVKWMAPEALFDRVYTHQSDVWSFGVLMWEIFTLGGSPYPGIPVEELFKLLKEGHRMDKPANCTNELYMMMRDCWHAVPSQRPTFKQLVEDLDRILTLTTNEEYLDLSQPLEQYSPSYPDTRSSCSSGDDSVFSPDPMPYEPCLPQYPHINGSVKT
Sequence of Tyrosine-protein kinase Fes/Fps (Homo sapiens) (P07332 whole entry): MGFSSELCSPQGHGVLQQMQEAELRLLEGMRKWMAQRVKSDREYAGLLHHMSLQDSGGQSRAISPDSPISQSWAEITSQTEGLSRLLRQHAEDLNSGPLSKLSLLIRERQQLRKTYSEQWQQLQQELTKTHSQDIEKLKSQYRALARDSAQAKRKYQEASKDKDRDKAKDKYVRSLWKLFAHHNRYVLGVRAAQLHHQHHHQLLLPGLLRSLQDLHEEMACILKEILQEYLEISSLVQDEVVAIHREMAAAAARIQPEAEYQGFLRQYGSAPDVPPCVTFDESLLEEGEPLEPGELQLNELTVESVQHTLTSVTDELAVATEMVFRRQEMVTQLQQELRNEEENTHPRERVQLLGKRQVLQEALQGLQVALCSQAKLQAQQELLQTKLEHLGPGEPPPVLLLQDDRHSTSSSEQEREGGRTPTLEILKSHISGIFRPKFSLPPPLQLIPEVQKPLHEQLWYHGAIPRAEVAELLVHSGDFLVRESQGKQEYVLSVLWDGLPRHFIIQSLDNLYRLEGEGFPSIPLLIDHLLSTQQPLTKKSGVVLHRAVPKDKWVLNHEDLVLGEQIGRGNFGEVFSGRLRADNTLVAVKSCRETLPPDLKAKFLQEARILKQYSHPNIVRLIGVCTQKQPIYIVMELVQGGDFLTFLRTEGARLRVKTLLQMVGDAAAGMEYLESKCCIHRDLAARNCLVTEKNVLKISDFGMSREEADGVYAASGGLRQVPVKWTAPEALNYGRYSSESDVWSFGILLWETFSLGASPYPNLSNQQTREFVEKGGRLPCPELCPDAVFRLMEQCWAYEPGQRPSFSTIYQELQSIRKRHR
Sequence of Fibroblast growth factor receptor 3 (Homo sapiens) (P22607 23-806 limits assumed): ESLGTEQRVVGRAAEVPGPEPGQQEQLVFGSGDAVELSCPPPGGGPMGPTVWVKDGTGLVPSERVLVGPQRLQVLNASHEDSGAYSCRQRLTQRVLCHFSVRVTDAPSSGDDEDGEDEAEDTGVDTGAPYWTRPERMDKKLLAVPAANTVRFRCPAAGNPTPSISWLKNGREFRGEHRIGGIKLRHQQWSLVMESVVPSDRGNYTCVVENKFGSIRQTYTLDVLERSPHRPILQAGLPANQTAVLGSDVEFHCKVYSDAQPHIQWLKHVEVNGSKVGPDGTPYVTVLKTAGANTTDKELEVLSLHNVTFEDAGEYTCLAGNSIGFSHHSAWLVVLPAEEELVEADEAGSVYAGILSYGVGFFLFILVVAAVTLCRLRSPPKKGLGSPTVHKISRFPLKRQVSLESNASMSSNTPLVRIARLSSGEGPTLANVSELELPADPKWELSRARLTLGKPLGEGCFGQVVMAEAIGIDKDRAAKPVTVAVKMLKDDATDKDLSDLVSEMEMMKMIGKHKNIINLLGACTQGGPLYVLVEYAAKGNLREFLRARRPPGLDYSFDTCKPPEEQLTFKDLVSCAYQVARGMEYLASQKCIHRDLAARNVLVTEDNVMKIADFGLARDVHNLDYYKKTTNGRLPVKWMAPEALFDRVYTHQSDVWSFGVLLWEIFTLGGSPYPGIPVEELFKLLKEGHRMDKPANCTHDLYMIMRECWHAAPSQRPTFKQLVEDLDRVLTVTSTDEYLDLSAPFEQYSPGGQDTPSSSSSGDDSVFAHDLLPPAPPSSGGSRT
Sequence of Fibroblast growth factor receptor 1 (Homo sapiens) (P11362 22-822 limits assumed): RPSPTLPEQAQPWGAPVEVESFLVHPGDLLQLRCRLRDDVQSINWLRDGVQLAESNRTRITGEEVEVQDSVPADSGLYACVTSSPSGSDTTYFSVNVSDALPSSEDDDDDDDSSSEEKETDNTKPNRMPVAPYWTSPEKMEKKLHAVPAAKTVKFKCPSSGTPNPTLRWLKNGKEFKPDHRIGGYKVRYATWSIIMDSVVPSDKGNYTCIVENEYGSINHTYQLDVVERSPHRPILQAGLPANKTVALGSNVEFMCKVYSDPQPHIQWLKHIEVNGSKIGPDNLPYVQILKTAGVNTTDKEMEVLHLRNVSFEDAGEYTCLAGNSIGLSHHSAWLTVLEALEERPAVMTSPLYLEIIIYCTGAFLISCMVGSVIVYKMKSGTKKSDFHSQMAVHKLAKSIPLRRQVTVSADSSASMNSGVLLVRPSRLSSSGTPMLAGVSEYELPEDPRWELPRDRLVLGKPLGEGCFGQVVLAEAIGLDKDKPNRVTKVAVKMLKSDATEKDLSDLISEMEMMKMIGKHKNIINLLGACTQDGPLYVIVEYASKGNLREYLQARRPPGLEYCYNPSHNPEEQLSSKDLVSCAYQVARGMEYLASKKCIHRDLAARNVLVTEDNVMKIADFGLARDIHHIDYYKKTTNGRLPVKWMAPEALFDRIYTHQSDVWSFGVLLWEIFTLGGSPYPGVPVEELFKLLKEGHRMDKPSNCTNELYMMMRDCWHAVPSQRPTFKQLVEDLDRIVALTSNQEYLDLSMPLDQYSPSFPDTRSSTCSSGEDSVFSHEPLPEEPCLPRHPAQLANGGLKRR

SMILES	inhibition [1] [%]	inhibition [2] [%]	inhibition [3] [%]	inhibition [4] [%]	inhibition [5] [%]	inhibition [6] [%]	inhibition [7] [%]	inhibition [8] [%]	inhibition [9] [%]	inhibition [10] [%]	inhibition [11] [%]	inhibition [12] [%]	inhibition [13] [%]	inhibition [14] [%]	inhibition [15] [%]	inhibition [16] [%]	inhibition [17] [%]	inhibition [18] [%]	inhibition [19] [%]	inhibition [20] [%]
CS(=O)(=O)CCNCc1nc(-c2ccc3ncnc(Nc4ccc(OCc5cccc(C(F)(F)F)c5)cc4)c3c2)cs1	6.37	2.8	3.98	-1.44	2.09	4.71	4.32	6.42	25.6	3.78	6.92	1.48	3.22	2.15	4.98	6.08	5.8	4.91	4.35	4.89
COc1cccc(-n2nc(C)c3c(N/N=C(\C)c4ccncc4)ncnc32)c1	3.31	1.98	0.96	0.44	1.01	0.07	2.47	0.79	-0.06	1.02	1.89	0.8	0.14	1.88	-1.01	3.14	-0.1	1.89	2	1.2
FC(F)(F)c1ccc(-c2nn3ncccc3c2-c2ccnc(Nc3ccc4c(c3)OCCO4)n2)cc1	36.7	-5.93	-4.69	0.48	10.2	3.02	12.5	6.46	43.5	7.67	12.1	-0.13	1.22	7.55	6.28	6.74	11.1	6.49	6.94	6.29
c1ccc(Cc2nc3ccc(Nc4ncnc5ccccc45)cc3[nH]2)cc1	12.8	3.69	6.08	1.42	1.8	2.07	51.6	98.2	115	0.32	6.1	1.75	3.02	2.15	1.67	5.23	7.58	4.51	5.34	-1.72
COc1cccc(-n2ncc3c(N/N=C/c4ccc(S(C)(=O)=O)cc4)ncnc32)c1	11.5	-0.24	-2.08	-0.79	6.93	2.7	3.96	7.91	7.9	1.13	2.49	0.5	0.07	3.99	0.92	-2.62	4.85	1.85	4.08	-2.71
COc1ccc(-c2nn3ncccc3c2-c2ccnc(Nc3cccc(C(F)(F)F)c3)n2)cc1	6.69	3.95	4.5	0.66	5.01	3.15	9.69	25.8	83.1	0.8	1.69	3.15	2.54	1.38	-1.86	2.73	0.17	2.6	4.58	1.02
COc1cccc(-n2ncc3c(N/N=C/c4ccc(C)cc4)ncnc32)c1	9.45	2.7	4.17	3.6	3.21	2.26	3.43	6.09	11.9	8.13	17.5	5.32	10.3	4.11	17.7	9.23	7.12	9.56	6.72	4.16
